# Wnt bcat act = activates Wnt/beta-catenin signaling in a reporter cell assay | AID 743398 | activation, % at 9.35 µM | actives 1.2% (n = 300,000) | activator, plate reader; in the data active means activation above about 30%, passing the limit was not always enough; inconclusive means no clear call, values can overlap the other calls;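 further: 0% = neutral control wells and 100% = positive control wells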
# MLL AF4-AF9 inh = MLL-AF4/AF9 protein interaction inhibition; P42568; AlphaScreen, biotin-AF4 peptide binding to FLAG-AF9; inhibition, % at 10 µM; actives 0.47% (n = 350,000);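 active means every replicate reaching a set inhibition limit, whatever the replicate mean, cut at about 25% in these data; inconclusive means mean inhibition reaches that limit but some replicates miss it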;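 further: 0% = plate neutral control median and 100% = total signal loss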
# SMARCA2 activ = activators of SMARCA2 function. activation, % at 9.1 µM. actives 1% (n = 370,000). AID 652017. MG213 cells, MMTV-luciferase reporter, dexamethasone, overnight; in the data active means activation above about 7.8%;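 further: 0% = vehicle wells and 100% = reference activator wells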
# MITF act = activators of MITF-driven TRPM1 promoter activity in SK-MEL-5 cells. SK-MEL-5 TRPM1-promoter luciferase, 24 h; % of positive control, neutral wells = 0. activation, % at 12.5 µM. actives 0.75% (n = 300,000);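 active means mean activation of at least 80% with every replicate also reaching 80%; inconclusive means mean reaches 80% but some replicate falls short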;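 further: 0% = neutral control wells and 100% = parthenolide positive control wells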
# esBAF inh = blocks esBAF chromatin remodeling in mouse ES cells; Bmi1-luciferase knock-in reporter, 24 h; 100% = twice the neutral-well signal; AID 602393; actives 2% (n = 350,000); reporter increase, % at 12.5 µM; in the data active means activation above about 40%; inconclusive means no clear call, values can overlap the other calls;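 further: 0% = median of the plate's neutral control wells and 100% = double that signal; a rise in the Bmi1 reporter signal indicates esBAF inhibition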
# FGF22 binding = FGF22 (human) thermal shift binding. Q9HCT0. actives 1.5% (n = 340,000). activity (Tm shift, normalised), % at 9.99 µM. recombinant FGF22 thermal shift, SYPRO orange fluorescence; percent of sucrose octasulfate shift, DMSO zero;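 active means mean Tm shift, scaled 0 neutral to 100 positive control, at about 1.3% or above, every replicate too, limit read from the data; inconclusive means no clear call, values can overlap the other calls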
# Target sequence (Q9HCT0 whole entry, looked up): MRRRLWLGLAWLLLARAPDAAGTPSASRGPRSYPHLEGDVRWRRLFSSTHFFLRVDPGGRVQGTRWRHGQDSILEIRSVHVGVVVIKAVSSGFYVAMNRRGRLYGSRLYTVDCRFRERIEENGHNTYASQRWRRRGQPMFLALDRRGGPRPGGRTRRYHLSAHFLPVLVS
# * hit, by the source's call; ? = inconclusive; / = no result shown. Shown are actives, neighbours in structure and some others; about 4.3% of the full set was active somewhere.
SMILES,Wnt bcat act,MLL AF4-AF9 inh,SMARCA2 activ,MITF act,esBAF inh,FGF22 binding
O=C(Nc1ccc(Cl)c(Cl)c1)C1=Cc2ccccc2OC1,2.7,/,3.0,75.4,56.5*,/
O=[N+]([O-])c1ccccc1NCCNc1ncc(C(F)(F)F)cc1Cl,/,/,3.7,37.7,/,/
CCN1C(=O)[C@H]2[C@@H](c3ccc(C)cc3)N3C(=O)N(c4ccc(C)cc4)C(=O)[C@@]3(CC)[C@H]2C1=O,4.6,-1.1,3.7,5.1,46.8*,0.3
COC(=O)c1cc(/C=C/c2ccccc2)[nH]n1,5.6,5.1,7.2,66.5,60.8*,-0.2
C[C@H](O)C#Cc1cnc2c(c1)C(=O)N([C@H](C)CO)C[C@H](C)[C@H](CN(C)C(=O)c1ccncc1)O2,/,-2.2,/,/,3.5,0.0
CCN(C(=O)CSc1nnc(-c2c[nH]c3ccccc23)o1)C1CCS(=O)(=O)C1 (stereo unspecified),3.2,-9.0,-3.4,-3.1,9.1,43.2*
O=C(CS(=O)(=O)c1ccccc1)Nc1nc2ccccc2s1,10.9,-3.0,0.0,3.9,40.9*,0.2
CN1C(=O)[C@@]2(O[C@H]3C=CC=CN3C3=C2C(=O)CCC3)c2cccc(Br)c21,1.5,-2.3,-5.3,/,/,-0.1
COCC(=O)Nc1nc2ccc(C)cc2s1,39.7*,/,2.9,49.2,/,/
COC(=O)c1ccc(NN=Nc2ccc(C)cc2)cc1,/,/,1.6,15.3,/,/
C/C=C/c1ccc2c(c1)O[C@H](CN(C)Cc1ccccc1)[C@@H](C)CN([C@@H](C)CO)S2(=O)=O,/,10.3,/,/,-8.5,-0.2
CCCC1c2ccc(C)n2CCN1C(=O)Nc1ccccc1Cl (stereo unspecified),/,/,3.7,48.4,63.2*,/
CCOC(=O)C(=Cc1ccc(OCc2ccc([N+](=O)[O-])cc2)c(OC)c1)C(=O)OCC,/,/,-1.1,-2.1,/,/
O=C(Cc1ccc(Br)cc1)N1CCCCCC1,/,/,-2.1,/,56.8*,/
COc1ccc2cc(CCNC(=O)c3cccs3)c(=O)[nH]c2c1,50.6*,12.5,1.9,90.1*,72.0*,-0.3
Clc1ccc([C@H]2OC[C@@]3(CNCCN4CCOCC4)CS[C@H](c4ccc(Cl)cc4)N23)cc1,/,/,-3.2,/,/,/
CC(C)N(C(=O)[C@H]1C[C@H](CC(=O)NCCCN(C)C)C(=O)N2CCc3c([nH]c4cc(-c5ccco5)ccc34)[C@]12C)C(C)C,0.7,29.4*,3.7,-72.0,1.7,0.1
COc1ccc2nc(C)cc(SCC(=O)Nc3c(C)cc(C)cc3C)c2c1,/,/,1.1,8.3,-3.0,/
CCCNC(=O)c1oc2ccc3c(c2c1C)C=CC(C)(C)O3,38.4*,8.2,1.4,105.0*,55.6*,-0.1
CCCN1C(=O)/C(=C2\SC(N3CCCCC3)=NC2=O)c2ccccc21,11.6,/,5.9,79.3,74.5*,/
CCNC(=O)C[C@@H]1CC[C@H]2[C@@H](COc3ccc(NC(=O)c4ccc(F)c(F)c4)cc3C(=O)N2C)O1,/,0.2,/,/,-0.4,-0.1
O=C(CN1CCOCC1)NCC[C@@H]1CC[C@@H](NC(=O)Nc2ccc(Cl)cc2)[C@H](CO)O1,/,-0.4,/,/,-1.3,-0.1
CN(C)c1ccc(CNc2nc3ccccc3n2C)cc1,3.0,6.6,-1.7,/,48.0*,-0.4
O=C(CSc1nc2ccccc2c(=O)n1NC(=O)c1ccccc1)c1ccc(Cl)cc1,32.3*,/,3.1,42.4,-7.8,/
O=C(Nc1ccc2c(c1)OCO2)N[C@H]1CC[C@H](CCNC(=O)C2CC2)O[C@H]1CO,/,-2.7,/,/,-0.9,-0.2
SMILES,Wnt bcat act,MLL AF4-AF9 inh,SMARCA2 activ,MITF act,esBAF inh,FGF22 binding
CC(C)CC#Cc1ccc2c(c1)O[C@H](CN(C)C(=O)Nc1ccccc1)[C@@H](C)CN([C@@H](C)CO)S2(=O)=O,/,4.1,/,/,-5.0,-0.5
O=C(C[C@H]1CC[C@@H](NC(=O)Cc2cccnc2)[C@@H](CO)O1)Nc1ccc(-c2ccccc2)cc1,/,0.8,/,/,3.5,-0.1
CCOC(=O)c1nn(-c2ccc([N+](=O)[O-])cc2)cc1O,17.1,-5.3,6.8,41.6,26.8,0.2
O=C(c1ccco1)N1CCN(c2ccc(Cl)c(Cl)c2)CC1,12.0,/,-2.3,57.0,44.4*,/
CN(Cc1cc2ccccc2[nH]c1=O)C(=O)COc1ccccc1,50.1*,-0.1,-4.8,-3.5,/,0.5
Cn1c(NCc2ccccc2O)nc2ccccc21,13.4,/,1.7,?,52.7*,/
O=c1[nH]c2ccccc2nc1/C=C(\O)c1cccs1,37.4*,/,5.4,35.0,/,/
O=C(Nc1cccc(Cl)c1)N[C@@H]1CC[C@H](CCNC(=O)C2CCC2)O[C@@H]1CO,/,-9.4,/,/,2.6,0.1
O=C(/C=C\c1ccccc1)Nc1ccc(NC(=O)c2ccco2)cc1,-0.4,-1.8,-2.5,4.3,11.6,1.5*
Cc1ccc(NC(=O)NCC2CC2(Cl)Cl)cc1 (stereo unspecified),15.0,-1.8,3.9,53.5,49.9*,0.0
COc1cc(C(Nc2ccccn2)c2c(NC(=O)c3ccco3)sc(C)c2C)cc(OC)c1OC (stereo unspecified),24.4,20.2,-0.9,10.8,34.4,43.8*
CCc1c(C)nc(SCC(=O)N2CCN(c3ccccc3)CC2)[nH]c1=O,-4.5,-1.5,0.5,15.4,2.0,43.9*
CCN1C(=O)C(CC(=O)Nc2ccc(OC)cc2)N(CCCN2CCN(c3ccc(OC)cc3)CC2)C1=S (stereo unspecified),-0.1,28.3*,0.6,-12.9,-0.1,0.2
COc1cc(N=Nc2ccc(C(=O)N(C)C)cc2)c(C)cc1N,-2.9,10.0,1.0,2.2,58.0*,0.3
COC(=O)CC1Sc2ccccc2NC1=O (stereo unspecified),-1.4,/,-2.6,/,-1.3,/
CCCCc1ccc(NC(=O)C2CCCC2)cc1,0.5,-8.8,7.8*,/,/,0.1
COCCNC(=O)c1cccc2c1-c1ccccc1C2=O,3.6,1.1,-3.0,2.0,-4.7,-0.2
CCNC(=O)Nc1ccc2c(c1)C(=O)N(C)[C@@H]1CC[C@@H](CC(=O)N[C@H](C)c3ccccc3)O[C@H]1CO2,/,-1.6,/,/,-2.1,0.2
O=C(CSc1nnc(C2CC2)n1C1CC1)c1cccs1,3.7,3.9,-2.1,-0.4,3.5,0.0
O=C(CSc1ccccc1)Nc1ccc2sccc2c1,10.9,-3.3,5.5,44.2,9.9,0.0
COc1cccc(C(=O)n2ccc3ccc(-c4ccc5ccn(C(=O)c6cccc(OC)c6)c5c4)cc32)c1,/,/,-2.0,/,/,/
C/C(=C\C(=S)Nc1ccccc1)Nc1ccc2ccccc2c1,52.2*,2.4,1.9,14.4,/,0.1
CO[C@H]1CN(C)C(=O)c2cc(NC(=O)c3ccccc3F)ccc2OC[C@@H](C)N(C(C)=O)C[C@H]1C,/,/,/,/,0.2,/
C[C@@H]1CN([C@H](C)CO)C(=O)CCCn2cc(nn2)CO[C@@H]1CN(C)C(=O)c1ccc(N2CCN(C)CC2)cc1,/,/,/,/,-3.5,/
O=C(CCc1ccccc1)N[C@H]1[C@@H](OC(=O)c2ccco2)CCC[C@@]12C(=O)N(Cc1ccccc1)c1ccccc12,/,/,0.3,/,/,/

# Screens deposited in PubChem BioAssay by several laboratories.
